Screening data: PubChem, National Center for Advancing Translational Sciences (NCATS)
Shown are actives, neighbours in structure and some others; about 0.74% of the full set was active somewhere.
APEX1 inh – APE1 (human) endonuclease inhibition; hit rate 0.35% among 350,000; Potency, µM (doses to about 65.8 µM), inactives show top-dose activity change, negative = inhibition, hits mostly inhibitors; P27695; AID 2517; recombinant APE1, TAMRA/BHQ-2 abasic DNA cleavage fluorescence;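 also: plate controls were vehicle for no effect and reference inhibitor for full effect; nearly all actives have a fitted effect of over 55% in size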
Target sequence (P27695 whole entry, looked up): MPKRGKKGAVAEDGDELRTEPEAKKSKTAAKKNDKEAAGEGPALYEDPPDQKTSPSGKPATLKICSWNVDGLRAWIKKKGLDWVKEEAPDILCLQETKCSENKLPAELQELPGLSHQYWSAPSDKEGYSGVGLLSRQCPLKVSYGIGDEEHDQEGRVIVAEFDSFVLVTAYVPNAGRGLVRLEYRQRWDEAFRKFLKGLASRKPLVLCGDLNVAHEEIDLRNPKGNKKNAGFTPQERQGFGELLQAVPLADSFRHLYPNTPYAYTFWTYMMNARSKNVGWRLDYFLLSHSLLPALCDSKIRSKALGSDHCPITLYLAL
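Measures dequenching upon AP-site incision of a 5'-TAMRA/3'-BHQ-2 THF-containing duplex, 50 nM; human APE1 0.75 nM after 15 min room-temperature exposure to compound; kinetic three-point read at one-minute spacing.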
BLM helicase inh – blocks DNA unwinding by human BLM helicase. P54132. recombinant BLM DNA unwinding, fluorescence dequenching. Potency, µM (series often up to 56.1 µM), without a hit: at the highest dose activity change, negative = inhibition, actives largely listed as inhibitors. hit rate 0.2% among 350,000. AID 2528;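 also: plate controls were vehicle for no effect and no enzyme for full effect; nearly all actives have a fitted effect of over 35% in size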
Tb PGK inh – blocks T. brucei phosphoglycerate kinase; Potency, µM (highest dose often 57.5 µM), inactives show at the top dose activity change, negative = inhibition, most hits filed as inhibitors; PGK/GAPDH coupled, Kinase-Glo luminescence, 60 min; hit rate 0.043% among 380,000; P07378; also: nearly all actives have a fitted effect of over 60% in size
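Recombinant glycosomal PGK reaction used 1,3-bisphosphoglycerate generated in-well by GAPDH (100nM final) in 100mM TEA pH 7.6, 5mM MgCl2, 0.01% Tween-20. After 60 minutes at room temperature, ATP was read by Kinase-Glo Plus luminescence end-point.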
FEN1 inhibitor – blocks human flap endonuclease 1 | P39748 | Recombinant FEN1 flap cleavage, fluorescence, 15 min | Potency, µM (top dose mostly 114 µM), inactives show at the top dose activity change, negative = inhibition, actives largely listed as inhibitors | hit rate 0.35% among 390,000; also: nearly all actives have a fitted effect of over 65% in size
Target sequence (P39748 whole entry, looked up): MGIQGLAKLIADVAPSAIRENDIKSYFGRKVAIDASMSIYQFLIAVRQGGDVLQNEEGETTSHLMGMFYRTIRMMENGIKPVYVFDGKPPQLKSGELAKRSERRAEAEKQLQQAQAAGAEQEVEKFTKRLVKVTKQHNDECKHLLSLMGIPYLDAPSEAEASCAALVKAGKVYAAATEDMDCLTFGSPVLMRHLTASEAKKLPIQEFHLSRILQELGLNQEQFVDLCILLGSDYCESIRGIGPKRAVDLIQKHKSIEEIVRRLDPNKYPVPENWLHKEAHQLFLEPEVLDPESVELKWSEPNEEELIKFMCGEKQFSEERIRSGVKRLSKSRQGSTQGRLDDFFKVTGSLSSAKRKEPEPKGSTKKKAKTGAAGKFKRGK
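Compounds are tested as a concentration series against 10 nM FEN1; after a 15 min room-temperature preincubation, 50 nM substrate starts cleavage, with plate reads at 0 and 15 min. Normalized responses are fitted by a Hill equation.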
RECQ1 inh – inhibitors of human RECQ1 DNA helicase; P46063; RECQ1 DNA unwinding, red fluorescence kinetic read; Potency, µM (titrated, usually from 57.3 µM), inactives show top-dose activity, negative = inhibition, usual class: inhibitors; hit rate 0.54% among 240,000;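 also: plate controls were vehicle for no effect and no enzyme for full effect; nearly all actives have a fitted effect of over 30% in size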
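RECQ1T1 50 nM; forked duplex (20 bp + 30-nt ss tails) 200 nM, ATP 2 mM final; pH 8.0, 2 mM MgCl2, 2.5 ug/ml poly(dI-dC); 15 min compound preincubation; discontinuous kinetic read over 2 h at RT.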
An asterisk follows results filed as active; [ ] = another dose, or the depositor's remark. Calls follow the shape of the dose curve; as a rule, active = well fitted curve in the direction sought with a large enough effect; inconclusive = small, poorly fitted or top-dose-only effect, or another doubt; inactive = no such curve, though single readings can be large; an effect the other way counts as inactive or inconclusive. Unless noted, % is scaled to controls: 0 for no effect and ±100 for the full control effect; potency is read from the fitted curve at half-maximal effect.

What do the screens show for `O=[N+]([O-])c1c(NCCCO)cc(Sc2nc3ccccc3s2)c2nonc12`?
APEX1 inh: -6.9%; BLM helicase inh: 4.4%; Tb PGK inh: -3.8%; FEN1 inhibitor: 39.8µM*; RECQ1 inh: -3.8%

What do the screens show for `CCS(=O)(=O)C1=NN2C(=N)/C(=C\c3ccc(SCc4ccco4)o3)C(=O)N=C2S1`?
APEX1 inh: inconclusive; BLM helicase inh: -11.4%; Tb PGK inh: inconclusive; FEN1 inhibitor: 44.7µM*; RECQ1 inh: inconclusive

Results for COc1cc(/C=C2\SC(=S)N(NS(=O)(=O)c3ccccc3)C2=O)ccc1O ?
APEX1 inh: -10.8%; BLM helicase inh: -6.4%; Tb PGK inh: 0.1%; FEN1 inhibitor: -22.0%; RECQ1 inh: 28.2µM*

How did O=C1CC(c2ccco2)CC(O)=C1C=NCC1CCNCC1 (stereo not given) do in these assays?
APEX1 inh: 31.6µM*; BLM helicase inh: -3.1%; Tb PGK inh: inactive; FEN1 inhibitor: 1.3%; RECQ1 inh: inactive

How did CCOC(=O)C1=C(C)NC(=O)NC1c1ccc(Br)o1 (stereo not given) do in these assays?
APEX1 inh: -2.9%; BLM helicase inh: 0.8%; Tb PGK inh: -4.4%; FEN1 inhibitor: 12.2%; RECQ1 inh: inactive

How did Cc1ccc2ccccc2[n+]1[O-] do in these assays?
FEN1 inhibitor: 2.8%

Results for Cc1cnc(NC(=O)c2ccc3c(c2)OCCO3)s1 ?
APEX1 inh: 0.2%; Tb PGK inh: -12.3%; FEN1 inhibitor: -13.6%

What do the screens show for `CC1=NN(c2cccc(C(=O)O)c2)C(=O)/C1=C\C=C/c1ccccc1`?
APEX1 inh: -3.4%; BLM helicase inh: -13.6%; Tb PGK inh: 4.9%; FEN1 inhibitor: 79.4µM*; RECQ1 inh: -11.4%

What do the screens show for `O=C(c1cnc2n(c1=O)CCS2)N1CCN(C(c2ccccc2)c2ccc(Cl)cc2)CC1` (stereo not given)?
APEX1 inh: -6.8%; BLM helicase inh: -2.8%; Tb PGK inh: -0.5%; FEN1 inhibitor: -15.4%; RECQ1 inh: -12.1%

Results for CCOC(=O)NNc1ccc2nonc2c1[N+](=O)[O-] ?
APEX1 inh: inconclusive; BLM helicase inh: -26.4%; Tb PGK inh: inconclusive; FEN1 inhibitor: 39.8µM*; RECQ1 inh: inconclusive

How did Cc1ccc(C)c(-n2c3nc(=O)[nH]c(=O)c-3cc3cc([N+](=O)[O-])ccc32)c1 do in these assays?
APEX1 inh: 3.9%; BLM helicase inh: 20µM*; Tb PGK inh: -11.8%; FEN1 inhibitor: inconclusive; RECQ1 inh: -0.4%

How did O=c1[nH]c2cc3c(cc2cc1CN(Cc1ccccc1)Cc1nnnn1Cc1ccco1)OCCO3 do in these assays?
APEX1 inh: -8.0%; BLM helicase inh: -26.6%; Tb PGK inh: 2.0%; FEN1 inhibitor: -18.6%; RECQ1 inh: inconclusive

How did Cc1ccc(NS(=O)(=O)c2cccc3nsnc23)cc1 do in these assays?
APEX1 inh: 9.6%; BLM helicase inh: -3.2%; Tb PGK inh: -5.8%; FEN1 inhibitor: -7.9%; RECQ1 inh: -0.2%

How did CC1=NOC(=O)/C1=C\c1ccc(-c2cccc(Cl)c2)o1 do in these assays?
APEX1 inh: inconclusive; BLM helicase inh: -15.3%; Tb PGK inh: -4.5%; FEN1 inhibitor: 50.1µM*; RECQ1 inh: inconclusive

What do the screens show for `COc1ccc(CC(=O)Oc2ccccc2Cl)cc1S(=O)(=O)N1CCOCC1`?
APEX1 inh: 41.3%; Tb PGK inh: -1.6%; FEN1 inhibitor: 14.6%

How did CC(=O)C1=C(O)C(=O)N(Cc2ccccc2)C1c1ccc(N(C)C)cc1 (stereo not given) do in these assays?
APEX1 inh: -3.7%; BLM helicase inh: 0.1%; Tb PGK inh: -1.9%; FEN1 inhibitor: 17.8µM*

How did C#CCOCCOCCOCCNc1nc(N2CCN(C(=O)CCCCCCCCCCNC(=O)[C@@H](CCSC)n3cc(CCO)nn3)CC2)nc(N2CCN(C(=O)CCCCCCCCCCNC(=O)[C@H]([C@@H](C)CC)n3cc(CCCCN=C(N)N)nn3)CC2)n1 do in these assays?
APEX1 inh: inconclusive; Tb PGK inh: 6.7%; FEN1 inhibitor: 22.4µM*

Results for O=C(O)CSc1ncnc2scc(-c3ccccc3)c12 ?
APEX1 inh: -1.0%; BLM helicase inh: -8.0%; Tb PGK inh: -8.1%; FEN1 inhibitor: -0.5%; RECQ1 inh: -3.0%

How did CCCCCCCCCCCCCCCC[n+]1ccc(CC(O)c2c(C)[nH]c3ccccc23)c2ccccc21 (stereo not given) do in these assays?
FEN1 inhibitor: 50.1µM*

Results for Cc1ccc(Cc2c(C)c(C#N)c3[nH]c4ccccc4n3c2=O)cc1 ?
APEX1 inh: -1.7%; BLM helicase inh: -3.0%; Tb PGK inh: inactive; FEN1 inhibitor: -11.2%; RECQ1 inh: 2.8%

Results for CC(=O)c1ccsc1-c1c(C)cc2oc(=O)cc(-c3ccccc3)c2c1C ?
APEX1 inh: 8.9%; BLM helicase inh: -8.8%[75.6 µM]; Tb PGK inh: -5.2%; FEN1 inhibitor: -19.6%; RECQ1 inh: 22.4µM*

How did Cc1cc(-c2ccc(N=Nc3c(S(=O)(=O)O)cc4cc(S(=O)(=O)O)cc(N)c4c3O)c(C)c2)ccc1N=Nc1c(S(=O)(=O)O)cc2cc(S(=O)(=O)O)cc(N)c2c1O do in these assays?
APEX1 inh: 0.474µM*; BLM helicase inh: -82.5%

How did CCc1cc(C(=O)N=Nc2c(O)[nH]c3ccc([N+](=O)[O-])cc23)c2ccccc2n1 do in these assays?
APEX1 inh: -10.6%; BLM helicase inh: 17.8µM*; Tb PGK inh: -8.1%; FEN1 inhibitor: inconclusive; RECQ1 inh: 0.5%

What do the screens show for `Oc1ccc(Cl)cc1N=Nc1ccccc1`?
APEX1 inh: 6.9%; BLM helicase inh: -4.6%; Tb PGK inh: -10.2%; FEN1 inhibitor: 4.6%

How did COc1cccc(N2CCN(C(=O)c3nc(-c4ccc(Cl)cc4)n4c3CCCCC4)CC2)c1 do in these assays?
BLM helicase inh: -7.4%; Tb PGK inh: inactive; FEN1 inhibitor: -0.1%

How did COc1cc(/C=N/NC(=O)CN2CCOCC2)ccc1OCc1ccccc1 do in these assays?
APEX1 inh: 21.3%; BLM helicase inh: 3.0%; Tb PGK inh: -4.8%; FEN1 inhibitor: -3.0%; RECQ1 inh: -6.7%

How did C#CCOCCOCCOCCNc1nc(N2CCN(C(=O)CCCCCCCCCCNC(=O)[C@H]([C@@H](C)CC)n3cc(CCCCCN)nn3)CC2)nc(N2CCN(C(=O)CCCCCCCCCCNC(=O)[C@@H]([C@H](C)O)n3cc(C)nn3)CC2)n1 do in these assays?
APEX1 inh: -98.3%; Tb PGK inh: 11.5%; FEN1 inhibitor: 56.2µM*

How did NC(=S)N=Nc1c(O)cc(O)c2[nH]c(=O)ccc12 do in these assays?
Tb PGK inh: inconclusive; FEN1 inhibitor: 12.6µM*

What do the screens show for `O=C(O)CSCC(=O)Nc1ccccn1`?
APEX1 inh: 1.3%; BLM helicase inh: 0.5%; Tb PGK inh: inactive; FEN1 inhibitor: -3.0%; RECQ1 inh: -2.0%

How did c1coc(-c2nc(-c3ccco3)c(-c3ccco3)nc2-c2ccco2)c1 do in these assays?
APEX1 inh: 1.41µM*; BLM helicase inh: 14.1µM*; Tb PGK inh: inconclusive; FEN1 inhibitor: 35.5µM*; RECQ1 inh: 3.98µM*
